Compounds with a hit are over-represented: about 13% of the library has one in this group of screens.
USP30 block – human USP30 deubiquitinase inhibition; purified USP30, Ub-rhodamine cleavage fluorescence; Q70CQ3; AID 1645860; inhibition, % at 25 µM; 47,000 tested, 5.3% active
USP17 inh – inhibitors of human USP17 deubiquitinase; AID 1645855; 47,000 tested, 6.5% active; inhibition, % at 50 µM; purified USP17, Ub-rhodamine cleavage fluorescence, 3 h; A8MUK1
USP28 inh – inhibitors of human USP28 deubiquitinase | purified USP28, Ub-rhodamine cleavage fluorescence, 30 min | AID 1645857 | inhibition, % at 25 µM | Q96RU2 | 47,000 tested, 3% active
USP8 block – human USP8 deubiquitinase inhibition. inhibition, % at 20 µM. P40818. 47,000 tested, 4.2% active. purified USP8, Ub-rhodamine cleavage fluorescence, 30 min
* marks the source's active call; other numbers are inactive results; i = inactive; · = no result given. No stated cut-off is given here; in the data, active means inhibition above about 30%; inactive means the rest.

SMILES | USP30 block | USP17 inh | USP28 inh | USP8 block
Cc1nc2c(NC(=O)Cc3c(C)noc3C)cccn2n1 | -87.8 | -21.2 | -19.0 | -6.5
Cc1ccc2c(c1)N=C(c1ccc([N+](=O)[O-])cc1)CO2 | i | -181.6 | -249.9 | -239.6
O=C(Cn1c(-c2nc(-c3cccc(F)c3)no2)cccc1=O)NCc1ccco1 | -36.1 | 39.7* | 23.3 | 87.3*
CC(C)c1ccc(N2CCN(Cc3ccc(F)cc3)C2=O)cc1 | 3.5 | 7.4 | 30.7* | 12.2
COc1cc(O)c2c(c1O)C(=O)c1cc(C)ncc1C2=O | -35.3 | 43.2* | 2.2 | -7.6
CC(NC(=O)COCc1cc(-c2ccc(F)cc2)on1)c1ccccc1 (configuration not stated) | 14.7 | 0.5 | 12.9 | 12.3
O=C(COCC1CCCO1)N1Cc2ccccc2OC2(CCOCC2)C1 (configuration not stated) | 13.8 | 7.6 | 3.4 | 20.4
COc1ccc(-c2ocnc2C(=O)Nc2cc(F)ccc2F)cc1 | -1.2 | 5.2 | -0.5 | 10.4
COc1ccc(C2=CC(c3ccco3)n3ncnc3N2)cc1OC (configuration not stated) | -484.4 | -120.1 | -130.6 | -145.2
Cn1c(=O)c2c(nc(N3CCC(Cc4ccccc4)CC3)n2CCSc2nnnn2-c2ccccc2)n(C)c1=O | -19.8 | 0.7 | -1.1 | -14.2
CC(C)CC(=O)Nc1cc(F)c2nc(N3CCOCC3)ccc2c1 | -53.2 | 75.1* | -10.9 | 80.1*
O=C(CN1CC2(CCOCC2)Oc2ccc(Cl)cc2C1=O)N1CCC(O)CC1 | 21.3 | 3.9 | 17.0 | 12.8
Cc1ccc(S(=O)(=O)c2nnn3c2nc(N2CCN(c4cc(C)ccc4C)CC2)c2ccccc23)cc1 | 30.2* | 12.0 | 0.8 | 9.2
Cc1nccn1Cc1nc(-c2ccccc2)no1 | 1.4 | 2.2 | 17.5 | 8.5
CCOC(=O)C1CCN(C(=O)CCC(=O)Nc2ccc3nc(N4CCN(CC)CC4)cc(C)c3c2)CC1 | 23.7 | -5.0 | 6.3 | 6.6
O=C(Nc1ccccc1F)C1Cc2ccccc2N1C(=O)c1ccccc1 (configuration not stated) | -44.0 | -8.8 | -15.6 | -6.2
O=C(c1cccnc1)c1c(N2CCOCC2)[nH]c(=O)c2ccccc12 | · | 37.2* | · | 8.0
O=C(COc1ccc(Cl)cc1)NCc1nnc(SCC(=O)NCc2ccc(F)cc2)o1 | 27.1 | 0.8 | 7.5 | -14.8
Cn1cc2nc(SCC(=O)Nc3ccc(Cl)cc3F)n(CC3CC3)c(=O)c2n1 | -20.9 | 17.6 | -1.5 | 32.0*
O=C(NCC1CCCO1)c1cc(=O)nc2sc(N3CCCCCC3)nn12 (configuration not stated) | 8.4 | 8.8 | 6.5 | 5.9
Cc1cc(N2CC3(CCCCC3)OC2=O)nc(C2CCN(S(C)(=O)=O)CC2)n1 | 23.7 | 14.2 | -28.2 | 31.2*
CCn1nnc2cc(C(=O)NCc3ccc4c(c3)OCO4)ccc21 | -18.6 | -6.0 | 4.7 | -11.9
Cc1c(C)n(-c2ccccc2)c2ncn(CC(=O)Nc3cccc(F)c3)c(=O)c12 | 9.6 | · | -13.9 | 0.3
O=C(CCSc1ccc(Cl)cc1)c1cccs1 | 8.9 | 84.5* | 24.4 | 7.0
Cc1ccc(-c2cc(NC(=O)C(C)C)c(=O)n(CC(=O)Nc3ccc(Cl)cc3)n2)cc1 | -8.2 | -2.0 | -5.0 | -11.1
SMILES | USP30 block | USP17 inh | USP28 inh | USP8 block
Cc1ccc(C(=O)Nc2ncc3c(n2)CC(C)(C)CC3=O)cc1 | 37.3* | 19.9 | 12.0 | 12.2
Cc1cc(S(=O)(=O)N2CCC(C3(C)NC(=O)NC3=O)CC2)ccc1F (configuration not stated) | 8.6 | 4.2 | 2.9 | 52.8*
COc1ccc(CNC(=O)c2ncoc2-c2ccc(OC)cc2)cc1 | 21.0 | 7.6 | 24.8 | 17.4
CCOc1ccccc1C(=O)OCC(=O)Nc1ncc(Cl)cc1Cl | -208.6 | -57.8 | -50.9 | -62.3
O=C(c1nnn(-c2ccc(OC(F)(F)F)cc2)n1)N1CCCC1 | 3.3 | -2.0 | -0.1 | 1.2
COc1ccc(Nc2cc(-c3cccc(C(F)(F)F)c3)nc(-c3ccncc3)n2)cc1 | -29.6 | · | -10.5 | 37.8*
CCOC(=O)c1cc(OCC(=O)Nc2ccccc2)c2cc(Cl)ccc2n1 | -4.6 | 39.9* | -5.9 | 4.1
CN(C)C(=O)c1ccc2c(c1)CCN2C(=O)C1CCCC1 | -7.0 | 0.1 | 10.4 | 8.1
COc1ccc(OC)c(N(CC(=O)NC2CCCCC2)C(=O)CCC(=O)Nc2ccccn2)c1 | 30.5* | 8.8 | 3.1 | 12.5
Cc1ccccc1NC(=O)Cn1c(=O)c2c(ncn2C2CCCC2)n(Cc2ccccc2)c1=O | -5.5 | 11.1 | 4.5 | 38.7*
Cc1ccc2[nH]c3c(=O)n(CCC4=CCCCC4)cnc3c2c1 | 9.7 | 15.3 | 4.7 | 30.7*
CCCCc1nc2sc3c(NCc4cccnc4)ncnc3c2c2c1CCC2 | · | 7.3 | · | -9.6
Cc1cc2n(n1)[C@@H](C(F)(F)F)C[C@@H](C1CCN(C(=O)Cc3sc(C)nc3C)CC1)N2 | -7.9 | -21.5 | -4.6 | -114.5
CC1OC1C(=O)[C@]1(O)[C@H](C)[C@@H](O)[C@@]23O[C@@]2([C@H](O)c2c(O)cccc2C3=O)[C@H]1O (some centres not stated) | -394.3 | 72.6* | 7.6 | -6.8
CCc1cc2cc3c(cc2nc1SCC(=O)Nc1cccc(C(C)=O)c1)OCO3 | -0.6 | 62.6* | -0.4 | 3.8
COc1cccc(N2CCN(C(=O)CN(c3cc(C)cc(C)c3)S(=O)(=O)c3c(C)noc3C)CC2)c1 | -76.1 | -11.1 | -17.9 | -21.6
O=S(=O)(c1cn[nH]c1)N1CCC(O)(CN2CCCC2)C1 (configuration not stated) | -2.8 | -2.0 | -5.9 | 3.2
COc1ccc(Cc2nnc(Nc3ccc(F)cc3)[nH]c2=O)cc1 | 8.5 | -1.1 | -0.4 | 52.4*
O=C(NCc1ccc(Cl)cc1)N1CCc2ccccc2C1 | 21.1 | 27.3 | 7.0 | 9.8
Cc1ccc(CNC(=O)c2cnn(-c3ccc([N+](=O)[O-])cc3)c2C2CCNCC2)cc1 | 44.4* | -27.7 | 13.6 | -178.9
Cc1ccc(NC(=O)c2nnn(-c3cccc(F)c3)c2C)cc1 | 42.7* | 5.4 | 9.5 | 7.9
COc1ccc(NC(=O)CCc2ccc(-c3ccccc3)o2)c(OC)c1 | 1.0 | 13.0 | 6.7 | 6.5
O=C(OC(C(=O)c1c[nH]c2ccccc12)c1ccccc1)c1cccc(Oc2ccccc2)c1 (configuration not stated) | -48.4 | -68.1 | -10.4 | -208.2
COc1ccc(CC(=O)N2CCC3(CC2)NCCc2[nH]cnc23)cc1 | -0.2 | 12.4 | 2.8 | 24.3
Cc1ccnc(Nc2nc(C)c(C(=O)NCc3ccccn3)s2)c1 | -12.2 | 2.8 | -6.2 | 6.8
CC1CCN(C(=O)c2cn(-c3cc(N4CCC(C)CC4)ncn3)cn2)CC1 | 28.1 | 3.3 | 70.8* | -0.7
Cc1cc2nc(NCCc3ccccc3)c3ccccc3n2n1 | -8.2 | -16.8 | -5.5 | -25.0

Screens: PubChem BioAssay, Buhrlage Lab, Dana-Farber Cancer Institute and Novartis Institutes for BioMedical Research (Cambridge, Mass)
